ASK1 primary – ASK1 kinase inhibitors, primary screen, biochemical, AlphaScreen; 22,000 compounds, 0.99% hits; AlphaScreen MKK6 phosphorylation by ASK1, luminescence; inhibition, % at 7.44 µM; Mitogen-activated protein kinase kinase kinase 5 (Homo sapiens), Q99683; in the data active = inhibition above about 35%;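 also: 0% = median of compound wells and 100% = no enzyme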
ULK1 inh – ULK1 kinase inhibitors, primary screen, biochemical, AlphaScreen | Serine/threonine-protein kinase ULK1 (Homo sapiens), O75385 | AlphaScreen Atg13 phosphorylation by ULK1, luminescence | inhibition, % at 5.96 µM | 30,000 compounds, 1.9% hits; in the data active = inhibition above about 43%;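 also: 0% = median of compound wells and 100% = no enzyme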
* hit, by the source's call. Rows were chosen to be rich in hits. Some 2.5% of all compounds tested hit in one or more screens of this group.

`COc1ccc(Nc2nccc(-c3cncc(N4CCOCC4)c3)n2)cc1OC` gave ASK1 primary 20.6 and ULK1 inh 47.0*.
For O=C(c1cn(-c2ccc3[nH]ncc3c2)nn1)N1CCN(Cc2ccc(Cl)cc2)CC1 the results were ASK1 primary -20.8 and ULK1 inh -21.5.
Screening Cn1cnc(-c2ccccc2Nc2nc(Nc3ccc(N4CCOCC4)cc3)ncc2Cl)n1 returned ASK1 primary 11.1 and ULK1 inh -11.5.
Cc1ncn(-c2ccc(N(CC3CC3)c3ncc4cccc(-c5cnn(CC6CC6)c5)c4n3)cc2)n1 was read as ASK1 primary -5.7 and ULK1 inh 99.0*.
For COc1cc2nc(Nc3ccc(N4CCOCC4)cc3)nc(Nc3ccc(OCCN4CCCCC4)cc3)c2cc1OC the results were ASK1 primary 48.9* and ULK1 inh -7.5.
For O=C1CCc2cc(S(=O)(=O)N3CCCNCC3)ccc2N1 the results were ASK1 primary -23.1 and ULK1 inh -7.8.
Cc1cnc(Nc2ccc(-n3ccnc3)cc2)nc1NCCOc1ccccc1 was read as ASK1 primary 10.6 and ULK1 inh 34.0.
For COc1cc2nc(-c3ccc(C(=O)NC4CC4)cc3)nc(Nc3ccccc3)c2cc1OC the results were ASK1 primary -21.1 and ULK1 inh -46.1.
Cc1cc(-c2ccc(N=Nc3ccc4c(S(=O)(=O)O)cc(S(=O)(=O)O)c(N)c4c3O)c(C)c2)ccc1N=Nc1ccc2c(S(=O)(=O)O)cc(S(=O)(=O)O)c(N)c2c1O was read as ULK1 inh 57.4*.
For Oc1c(Cl)cc(Cl)c2cccnc12 the results were ULK1 inh 27.1.
CCCCCCCCCCCCCCCC[N+](C)(C)Cc1ccccc1 was read as ULK1 inh 48.3*.
COc1cc(Nc2ccnc(-c3c(C)noc3C)n2)cc(OC)c1OC was read as ASK1 primary 8.1 and ULK1 inh 8.3.
`FC(F)(F)c1ccc(Cn2cnc3c(NC4CC4)nc(NC4CCN(Cc5ccccc5)CC4)nc32)cc1` gave ASK1 primary 9.5 and ULK1 inh -19.9.
`Cc1cc(Nc2ccccc2)nc(N2CCN(Cc3ccc4c(c3)OCO4)CC2)n1` gave ASK1 primary 10.9 and ULK1 inh -22.9.
`c1cc(Cn2cccn2)cc(Nc2nccc(-c3cncc(N4CCOCC4)c3)n2)c1` gave ASK1 primary 21.4 and ULK1 inh 80.3*.
For CNC(=O)c1ccncc1Nc1cc(Nc2ccc3c(c2)CC(=O)N3)ncc1C(F)(F)F the results were ASK1 primary 11.2 and ULK1 inh 56.2*.
O=C(Nc1ccc2[nH]ncc2c1)C1COc2ccccc2O1 (stereo not given) was read as ASK1 primary -15.6 and ULK1 inh 9.7.
Screening COc1ccc(CCNc2nc(N3CCc4ccccc4C3)nc3c2ncn3C2CCCCC2)cc1 returned ASK1 primary 18.2 and ULK1 inh 12.9.
`COc1cc(Nc2cc(Nc3cnccn3)ncn2)cc(OC)c1OC` gave ASK1 primary 10.7 and ULK1 inh 7.7.
`COc1ccc(-c2ncc(C)c(Nc3cc(OC)c(OC)c(OC)c3)n2)cn1` gave ASK1 primary 18.2 and ULK1 inh 55.2*.
`COc1cc(Nc2cc(Nc3ccccc3)ncn2)cc(OC)c1OC` gave ASK1 primary 8.3 and ULK1 inh -2.0.
`Cn1cccc(-c2ccc(Nc3nccc(-c4ccc5nc(C6CC6)[nH]c(=O)c5c4)n3)cc2)c1=O` gave ASK1 primary -9.8 and ULK1 inh 36.9.
`CCN(CC)C(=O)C1CCCN(c2cc(NC3CC3)nc(N)n2)C1` (stereo not given) gave ASK1 primary -2.5 and ULK1 inh -33.2.
CCCOC(=O)c1ccc(NC(=O)C(=O)NCc2ccco2)cc1 was read as ULK1 inh 1.9.
Screening Cn1cc(-c2ccc3cnc(Nc4ccc(-n5cnc(N6CCOCC6)n5)cc4)nc3c2C2CC2)cn1 returned ASK1 primary -91.2 and ULK1 inh 41.4.
Screening O=C(Nc1ccc2[nH]ncc2c1)C1CCN(C(=O)[C@@H]2Cc3ccccc3CN2)C1 (stereo not given in full) returned ASK1 primary -10.7 and ULK1 inh 0.8.
`CN(c1ncccc1CNc1cc(Nc2ccc3[nH]c(=O)oc3c2)ncc1C(F)(F)F)S(C)(=O)=O` gave ASK1 primary 22.6 and ULK1 inh 39.5.
Cn1cc(-c2ccc3cnc(Nc4ccc(-n5cnc(N6CCOCC6)n5)cc4)nc3c2Cl)cn1 was read as ASK1 primary -18.5 and ULK1 inh 47.4*.
Screening CNS(=O)(=O)c1ccccc1Nc1cc(NC(=O)Cc2ccc(OC)cc2)ncc1C(F)(F)F returned ASK1 primary 30.2 and ULK1 inh 57.2*.
For O=C1CCCN1CCCNc1ncnc2nc(Nc3ccc(N4CCOCC4)cc3)[nH]c12 the results were ASK1 primary -4.3 and ULK1 inh 6.7.
`Cc1ncn(-c2ccc(Nc3ncc4cccc(-n5cccn5)c4n3)cc2)n1` gave ASK1 primary -22.7 and ULK1 inh 44.8*.
`O=S(c1cc(Cl)cc(Cl)c1O)c1cc(Cl)cc(Cl)c1O` gave ULK1 inh 6.4.
FC(F)(F)c1ccc(Cn2cnc3c(NC4CC4)nc(N4CCC(N5CCOCC5)CC4)nc32)cc1 was read as ASK1 primary 7.4 and ULK1 inh 4.5.
For NC(=O)c1cccc(Nc2nccc(-c3ccccc3)n2)c1 the results were ASK1 primary 9.2 and ULK1 inh 1.9.
N[C@@H]1CC[C@H](C(=O)Nc2ccc3cnccc3c2)C1 was read as ASK1 primary -2.3 and ULK1 inh 7.7.
NC(=O)c1ccccc1Nc1ccnc(Nc2ccc(N3CCOCC3)cc2F)c1 was read as ASK1 primary 5.0 and ULK1 inh -8.2.
For Cn1ccc2cc(-c3cccc(C(=O)NC4CCN(Cc5ccccc5)CC4)c3)ccc21 the results were ASK1 primary -5.7 and ULK1 inh -4.1.
Screening c1ccc(CNc2ncnc3nc(N4CCN(Cc5ccc6c(c5)OCO6)CC4)[nH]c23)cc1 returned ASK1 primary 0.2 and ULK1 inh -12.9.
For CNC(=O)c1ccccc1Nc1cc(NC(=O)Cc2ccccc2F)ncc1C(F)(F)F the results were ASK1 primary 12.1 and ULK1 inh 53.0*.
For Cc1cc(Nc2ccc(OCCN3CCCCC3)cc2)nc(Nc2ccc(N3CCOCC3)cc2)n1 the results were ASK1 primary 10.0 and ULK1 inh 9.0.
CNC(=O)c1ccccc1Nc1cc(NC(=O)Cc2cccs2)ncc1C(F)(F)F was read as ASK1 primary 3.8 and ULK1 inh 46.5*.
For CC(C)n1cc(-c2ccc3cnc(Nc4ccc(-n5cnc(N6CCOCC6)n5)cc4)nc3c2Cl)cn1 the results were ASK1 primary 2.6 and ULK1 inh 53.3*.
`CN(C)c1cccc(Nc2nc(NC3CCN(Cc4ccccc4)CC3)c3ncn(Cc4ccc(C(F)(F)F)cc4)c3n2)c1` gave ASK1 primary 33.8 and ULK1 inh 44.3*.
Cc1cnc(Nc2ccc3ncccc3c2)nc1NCCc1ccc(O)cc1 was read as ASK1 primary 4.0 and ULK1 inh 51.0*.
`O=C(c1cccc(Nc2nccc(-c3ccc4nc(C5CC5)[nH]c(=O)c4c3)n2)c1)N1CCCC1` gave ASK1 primary -25.9 and ULK1 inh 80.3*.
Cc1ccc(S(=O)(=O)C2=C(O)C(=O)N(c3ccccc3)C2c2ccccc2)cc1 (stereo not given) was read as ULK1 inh 13.3.
CN1CCN(C(=O)c2ccc(-c3cccc(C(=O)Nc4ccc(Oc5ccccc5)cc4)n3)cc2)CC1 was read as ASK1 primary 0.6 and ULK1 inh -27.5.
For NC(=O)c1ccccc1Nc1cc(NC(=O)Cc2ccc3ccccc3c2)ncc1C(F)(F)F the results were ASK1 primary 3.2 and ULK1 inh 25.4.
O=C1c2c(O)cccc2C(C2OC(CO)[C@@H](O)[C@H](O)[C@H]2O)c2cc(CO)cc(O)c21 (stereo not given in full) was read as ULK1 inh -1.3.

Source: PubChem BioAssay
